Inconclusive results are not listed. The source made the active and inactive calls. Calls come from the whole dose curve; as a rule, active = well fitted inhibition curve with a large enough effect; inconclusive = small, poorly fitted or top-dose-only effect; inactive = no such curve, though single readings can be large or run the other way.
test system: 6-phosphofructokinase (Trypanosoma brucei); test: Confirmatory Assay to Find Inhibitors of T. brucei phosphofructokinase: probe SAR; details: recombinant T. brucei PFK, ADP-Glo luminescence; series mostly up to 57.5 µM
From the text: NIH Molecular Libraries Probe Production Network [MLPCN] NIH Chemical Genomics Center [NCGC] Grant: 1 R03 MH092153-01 PI Name: Malcolm Walkinshaw, University of Edinburgh NCGC Assay Overview: Various species of the protozoan family Trypanosomatidae are responsible for a range of serious human diseases in tropical and subtropical areas of the world. […] Many of the disorders caused by trypanosomatids are fatal if left untreated, but most currently used drugs are inefficient and toxic. […] Oxidative metabolism involving the mitochondrial tricarboxylic acid cycle and oxidative phosphorylation are repressed in these parasites, and recent RNA interference (RNAi) experiments have shown that even partial depletion of certain individual glycolytic enzymes can lead to the death of cultured parasites. One such glycolytic enzyme, phosphofructokinase (PFK), catalyzes the formation of fructose-1,6-bisphosphate (F1,6BP) and ADP from fructose-6-phosphate (F6P) and ATP, and in many metabolic circumstances makes an important contribution to the control of flux through the glycolytic pathway. As a specific glycolytic target, PFK is particularly attractive as it catalyzes the first irreversible step in glycolysis, and structural and kinetic studies have shown very substantial and essential differences from corresponding host enzymes, allowing for the discovery of parasite-selective inhibitors. The goal of this screen is to find small-molecule inhibitors of T. brucei PFK using a biochemical assay that measures PFK activity as a function of ADP production. A luminescence-based assay for T. brucei PFK activity has been developed which uses luciferase to detect production of ADP. Traditional luciferase-based nucleotide detection reagents rely on ATP production as a direct substrate for the luciferase reaction; however, PFK catalyzes the transfer of a phosphate from ATP to F6P, resulting in the net depletion of ATP. To directly measure the ADP product of the PFK reaction, we used the ADP-Glo detection kit (Promega), which utilizes two separate reactions to 1) deplete all remaining uncatalyzed ATP and 2) convert all remaining ADP to ATP, which is then detected through a traditional luciferase-coupled reaction. Compounds were screened as a concentration-titration series that ranged from 57 uM to 0.3 nM.
NCGC Assay Protocol Summary: NCGC Assay Protocol Summary: Substrate buffer was dispensed into white, solid 1536-well plates at 3uL/well in 0.1M triethanolamine (TEA) buffer, pH 8.0, containing final concentrations of 5 mM MgCl2, 0.01% Tween20, 0.5 mM fructose-6-phosphate (F6P) and 0.1mM ATP. Then, 23 nL of compounds or DMSO were delivered to each well using a pin tool. One uL T. brucei PFK (0.1M TEA, 0.01% Tween20, 0.1% bovine serum albumin (BSA) and 1.25nM PFK, final concentrations) was then dispensed, and plates were incubated at room temperature for 45 min. The luminescent detection reagent, ADP-Glo (Promega), was then added in two steps: the first reagent, ADP-Glo (which converts remaining uncatalyzed ATP), was added at 2.5uL/well and incubated for ten minutes at room temperature, and the second component, Kinase Detection reagent (which converts ADP to ATP as a substrate for luciferase-based luminescence), was added immediately after at 5uL/well, followed by one final ten minute room temperature incubation. The plates were measured on a ViewLux plate reader for luminescent signal using a clear filter with a one second exposure. The %Activity was determined from the corrected luminescence values. As no specific T. brucei PFK inhibitors have been identified in the literature, 1x (1.25nM) and 0x PFK enzyme controls (untreated) were included to normalize %Activity of identified inhibitors; 0x enzyme values corresponded to 100%Activity (full inhibition), while 1x PFK enzyme values were used to normalize 0%Activity (no inhibition). Concentration-response curves were fitted to the signals arising from the resulting luminescence. […]

Row | Compound | Potency
1 | Cc1cc(NS(=O)(=O)c2ccc(NC(=O)Cc3ccc(Cl)cc3Cl)cc2)no1 | 4.61 µM (active)
2 | Cc1cc(NC(=O)c2ccc(NC(=O)Cc3ccc(Cl)c(Cl)c3)cc2)no1 | inactive
3 | O=C(Cc1ccc(Cl)c(Cl)c1)Nc1ccc(S(=O)(=O)Nc2cccc(C(=O)O)c2)cc1 | 0.259 µM (active)
4 | Cc1cc(NS(=O)(=O)c2cccc(NC(=O)Cc3ccc(Cl)c(Cl)c3)c2)no1 | 16.3 µM (active)
5 | Cc1cc(NS(=O)(=O)c2ccc(NC(=O)Cc3ccc(Cl)cc3)cc2)no1 | 1.83 µM (active)
6 | Cc1cc(NS(=O)(=O)c2ccc(NC(=O)Cc3ccc(C)c(C)c3)cc2)no1 | 18.3 µM (active)
7 | CCOC(=O)c1cccc(NS(=O)(=O)c2ccc(NC(=O)Cc3ccc(Cl)c(Cl)c3)cc2)c1 | inactive
8 | O=C(Cc1ccc(Cl)c(Cl)c1)Nc1ccc(S(=O)(=O)Nc2ccc(C(=O)O)cc2)cc1 | 0.163 µM (active)
9 | O=C(Cc1ccc(Cl)c(Cl)c1)Nc1ccc(S(=O)(=O)O)cc1 | 0.651 µM (active)
10 | Cc1cc(NS(=O)(=O)c2ccc(NC(=O)Cc3ccc(C)c(F)c3)cc2)no1 | 5.8 µM (active)
11 | Cc1cc(NS(=O)(=O)c2ccc(NC(=O)Cc3ccc(Cl)c(Cl)c3)cc2)on1 | 0.206 µM (active)
12 | Cc1cc(NS(=O)(=O)c2ccc(NC(=O)Cc3ccc(Cl)c(Cl)c3)cc2)n(C)n1 | 1.46 µM (active)
13 | O=C(Cc1ccc(Cl)c(Cl)c1)Nc1ccc(S(=O)(=O)Nc2ccon2)cc1 | 0.366 µM (active)
14 | Cc1cc(NS(=O)(=O)c2ccc(NC(=O)Cc3ccc(Cl)c(Cl)c3)cc2)no1 | 0.41 µM (active)
15 | O=C(Cc1ccc(Cl)c(Cl)c1)Nc1ccc(S(=O)(=O)Nc2ccn[nH]2)cc1 | 0.517 µM (active)
16 | Cc1cc(NS(=O)(=O)Cc2ccc(NC(=O)Cc3ccc(Cl)c(Cl)c3)cc2)no1 | 2.59 µM (active)
17 | Cc1cc(N[S+](=O)([O-])c2ccc(NC(=O)Cc3ccc(Cl)nc3)cc2)no1 | 20.6 µM (active)

Row | Compound | Potency
18 | COc1ccc(CC(=O)Nc2ccc(S(=O)(=O)Nc3cc(C)on3)cc2)cc1OC | inactive
19 | Cc1cc(N(C)S(=O)(=O)c2ccc(NC(=O)Cc3ccc(Cl)c(Cl)c3)cc2)no1 | 2.91 µM (active)
20 | O=C(Cc1ccc(Cl)c(Cl)c1)Nc1ccc(S(=O)(=O)Nc2cncnc2)cc1 | 0.819 µM (active)
21 | Cc1cc(NC(=O)c2csc(NC(=O)Cc3ccc(Cl)c(Cl)c3)n2)no1 | inactive
22 | Cc1cc(NS(=O)(=O)c2ccc(NC(=O)Cc3ccc4ccccc4c3)cc2)no1 | 6.51 µM (active)
23 | CN(C)c1cccc(NS(=O)(=O)c2ccc(NC(=O)Cc3ccc(Cl)c(Cl)c3)cc2)c1 | 5.8 µM (active)
24 | Cc1cc(NS(=O)(=O)c2ccc(NCCc3ccc(Cl)c(Cl)c3)cc2)no1 | 4.61 µM (active)
25 | COc1ccc(CC(=O)Nc2ccc(S(=O)(=O)Nc3cc(C)on3)cc2)cc1C | inactive
26 | Cc1cc(NS(=O)(=O)c2ccc(NC(=O)Cc3ccc(Cl)c(C(F)(F)F)c3)cc2)no1 | 0.461 µM (active)
27 | Cc1cc(NS(=O)(=O)c2ccc(C(=O)NCc3ccc(Cl)c(Cl)c3)cc2)no1 | 2.91 µM (active)
28 | O=C(Cc1ccc(Cl)c(Cl)c1)Nc1ccc(S(=O)(=O)Nc2cccc(O)c2)cc1 | 1.46 µM (active)
29 | O=C(Cc1ccc(Cl)c(Cl)c1)Nc1ccc(S(=O)(=O)Nc2ccccc2)cc1 | 16.3 µM (active)
30 | Cc1cc(N[S+](=O)([O-])c2ccc3cc(NC(=O)Cc4ccc(Cl)c(Cl)c4)ccc3c2)no1 | 5.8 µM (active)
31 | Cc1cc(NS(=O)(=O)c2ccc(N(C)C(=O)Cc3ccc(Cl)c(Cl)c3)cc2)no1 | 1.63 µM (active)
32 | Cc1cc(NS(=O)(=O)c2ccc(NC(=O)Cc3cccc(Cl)c3)cc2)no1 | 7.3 µM (active)
33 | Cc1cc(NS(=O)(=O)c2ccc(NC(=O)Cc3ccc(Cl)c(F)c3)cc2)no1 | 0.58 µM (active)
34 | Cc1cc(NS(=O)(=O)c2ccc(NC(=O)CCc3ccc(Cl)c(Cl)c3)cc2)no1 | 5.17 µM (active)
